Compounds without any hit were thinned out: in the full panel of roughly 83,000, 20% have a hit.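 Results are percent growth after 48 hours of single-concentration exposure. 100 means growth as in untreated cells, lower positive values show inhibition; negative values down to -100 show cell death.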 Values without a mark were called inactive. Active and inactive are the calls of the source. Rule for the calls: active = growth percent below 10; inactive = the rest.

For the assay, the system named is MOLT-4 leukemia. In words: NCI-60 one-dose screen, 48 h (100 = growth as untreated, 0 = no growth, -100 = all killed). Particulars: 10 µM unless noted.
As to `Cn1ccnc1C(=O)/C=C/c1ccc(NC(=O)Nc2ccc(Cl)cc2)cc1`, the growth is 57.5%.

For the molecule `C#Cc1nc(C2=C(C)/C(=N/OCc3ccccc3)CC2)cs1`, the growth is 60.7%.

With `COc1ccc(-n2c(SCC(=O)Nc3ccc(-c4nc5ccccc5[nH]4)cc3)nc3ccccc3c2=O)cc1`, the growth is 25.7%.

Regarding `COc1cc(OC)c(S(=O)(=O)NNC(=O)c2ccncc2)cc1C(=O)/C=C/c1ccc(C)cc1`, the growth is 42.2%.

As for `COC(=O)C(C)NS(=O)(=O)/N=C1\NC(=O)NC1=C(Cl)Cl` (configuration not stated), the growth was 100%.

As for `COc1ccc(C(=O)/C=C/c2ccc(Oc3nc(NCCO)nc(N4CCOCC4)n3)c(OC)c2)cc1`, the growth is 10.6%.

For `NS(=O)(=O)c1cccc(Nc2nc(SCC(=O)c3ccc(Br)cc3)nc3ccccc23)c1`, the growth was 44%.

For `O=C(N/N=C/c1ccc([N+](=O)[O-])o1)c1[nH]c2ccc(Br)cc2c1-c1ccccc1`, the growth is 5.69% (active).

On to `O=C(N/N=C/c1cccs1)c1[nH]c2ccc(Br)cc2c1-c1ccccc1`, for which the growth was 11.5%.

On to `N#Cc1nc(-c2ccccc2)oc1N1CC[C@@H](CO)C1`, for which the growth is 101%.

For `Cn1ccnc1C(=O)/C=C/c1ccc(NC(=O)Nc2ccc(F)cc2)cc1`, the growth is 11.6%.

Take `NS(=O)(=O)c1ccc(Nc2nc(Nc3ccccc3)nc(-n3nc(-c4ccccc4)cc3-c3ccccc3)n2)cc1`: the growth is 4.14% (active).

`C#Cc1nc(C2=C(C)C(O)/C(=N/O)C2)cs1` (configuration not stated): the growth is 86.5%.

`CN1CCc2c(sc3ncnc(N/N=C/c4ccc(Cl)c(Cl)c4)c23)C1`: the growth was 26.6%.

As for `O=C(N/N=C/c1ccc(Br)s1)c1[nH]c2ccc(Br)cc2c1-c1ccccc1`, the growth was 14.2%.

With `C#Cc1nc(C2=C(C)C(O)CC2)cs1` (configuration not stated), the growth is 95.1%.

With `O=C(N/N=C/c1ccc[nH]1)c1[nH]c2ccc(Br)cc2c1-c1ccccc1`, the growth is 5.94% (active).

Take `COc1ccc(/C=N/NC(=O)c2[nH]c3ccc(Br)cc3c2-c2ccccc2)s1`: the growth was 10.4%.

As for `C/C(=N\NC(N)=O)c1c(O)sc(=O)[nH]c1=O`, the growth is 109%.

For `C#Cc1nc(C2=C(C)C(=O)/C(=N/OC(C)=O)C2)cs1`, the growth was 87.7%.

As to `Cn1ccnc1C(=O)/C=C/c1ccc(NC(=O)Nc2ccccc2)cc1`, the growth was 4.35% (active).

As for `COc1cc(/C=C/C(=O)c2cc(OC)c(OC)c(OC)c2)ccc1OCc1ccccc1`, the growth was 26.2%.

Regarding `CC(O)C(NC(=O)C1CCCN1C(=O)CNC(=O)C1CC(=O)NCC(=O)NC(Cc2c[nH]c3ccccc23)C(=O)NC(Cc2ccc(O)cc2)C(=O)NCC(=O)NC(CO)C(=O)NC(CCC(N)=O)C(=O)NC(Cc2c[nH]c3ccccc23)C(=O)N1)C(=O)NCC(=O)NC(CCC(N)=O)C(=O)NC(CCCNC(=N)N)C(=O)NC(CC(=O)O)C(=O)O` (configuration not stated), the growth was 104%.

As to `COc1cc(/C=C/C(=O)c2cc(OC)c(OC)c(OC)c2)ccc1OCc1ccc(F)cc1`, the growth is 46.2%.

For `O=C(N/N=C/c1ccc([N+](=O)[O-])s1)c1[nH]c2ccc(Br)cc2c1-c1ccccc1`, the growth was 9.21% (active).

Consider `N#Cc1c(-c2ccc(Cl)cc2)nc2c(-c3ccccc3)c(Nc3ccccc3)nn2c1N`, for which the growth is 61%.

Take `O=C(Oc1ccc2ccc(=O)oc2c1)c1ccc(Cl)cc1`: the growth was 106%.

As for `C#Cc1nc(C2=C(C)C(OC(=O)CCC(=O)O)CC2)cs1` (configuration not stated), the growth is 106%.

`C#Cc1nc(C2=C(C)C(=N\O)/C(=N/O)C2)cs1`: the growth was 88%.

Turning to `O=C(N/N=C/c1ccco1)c1[nH]c2ccc(Br)cc2c1-c1ccccc1`, the growth is 15.8%.

Take `COC(=O)C(Cc1ccccc1)NS(=O)(=O)/N=C1\NC(=O)NC1=C(Cl)Cl` (configuration not stated): the growth was 79.3%.

Take `N#Cc1ccc(/C=N/NC(=O)c2[nH]c3ccc(Br)cc3c2-c2ccccc2)s1`: the growth was 4.12% (active).
